# Results as given in PubChem BioAssay (NCI).
# This is part of a sample that, as a whole, favours compounds with a hit. Of some 83,000 tested, about 20% had one in any assay.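 Interpretation: 100, growth as untreated; towards 0, rising growth inhibition; 0, no net growth; 0 to -100, cell death. Compounds scoring below 10 were considered active.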 A number with no mark means an inactive call. Active and inactive are the calls of the source.
# What was measured:
# Test in all cases: NCI-60 one-dose screen, 48 h (100 = growth as untreated, 0 = no growth, -100 = all killed)
# Conditions in all cases: 10 µM
# [1] = test system: BT-549 breast
# [2] = test system: MDA-MB-435 melanoma
# [3] = test system: SW-620 colon
# [4] = test system: MCF7 breast
# [5] = test system: HCT-116 colon
# [6] = test system: HCC-2998 colon
# [7] = test system: KM12 colon
Compound,growth [1],growth [2],growth [3],growth [4],growth [5],growth [6],growth [7]
COc1cc(-c2nn3c(/C=C4/C(=O)Nc5ccccc54)c(-c4ccc(C)cc4)nc3s2)cc(OC)c1OC,22.8%,33.6%,54.8%,39.4%,24%,85.1%,51%
CCCCCCN1CCN(Cc2ccc(N(CC)CC)cc2)C(=O)C1=O,68.1%,-79.5% (active),24%,17.2%,34.2%,52%,28.5%
Cc1ccc2oc3nc(C)c(C(=O)NCc4ccccc4)cc3c(=O)c2c1,95.1%,65.5%,77.5%,45.6%,60.6%,35.4%,28.6%
CN1CC[C@@H](c2c(O)cc(O)c3c(=O)cc(-c4ccccc4Cl)oc23)[C@@H](O)C1,-22.8% (active),-91.2% (active),9.83% (active),9.53% (active),8.46% (active),-34% (active),-34% (active)
CCCCCCCCCCCCCCCCCCOCC(COCCOCC[N+]1(CCCCCC(=O)[O-])CCCC1)Oc1ncccn1 (configuration not stated),33.8%,51.7%,42.9%,25.7%,20.4%,24.7%,15.2%
COc1ccc2c(c1OC)O/C(=C\c1ncc([N+](=O)[O-])n1C)C2=O,-41.3% (active),-76.4% (active),-21.2% (active),28.9%,4.48% (active),34.6%,43.1%
COc1ccc2nc3cc(Cl)ccc3c(NCCNCC(C)O)c2c1 (configuration not stated),88%,37.9%,19.9%,10.5%,13.1%,40.8%,25.5%
N#Cc1cccc(OCc2nc(N)nc(N)c2-c2ccc(Cl)c(Cl)c2)c1,40.1%,21.3%,17.9%,28.5%,12.1%,29.8%,25.2%
c1ccc(C(NC2CC3CCC2C3)c2ccccc2)cc1 (configuration not stated),78.4%,91.6%,106%,98.4%,89.9%,102%,95%
COc1ccc(/C=C/C(=O)Nc2ccc(-c3nc4ccc(F)cc4s3)cc2)cc1,86.7%,97%,106%,38.9%,88.5%,99.1%,101%
Cc1nc2ccccc2c(N)c1-c1cc(C)c2c(C)nc3ccccc3c2n1,58.2%,69.4%,-65.7% (active),31.2%,-82.1% (active),-35% (active),-83.2% (active)
Cc1cc(=O)[nH]c(N/N=C/c2ccccc2O)n1,101%,72.1%,56.5%,4.95% (active),8.06% (active),54.3%,51.2%
Cc1cc(Nc2ccc(Cl)cc2)nc(NCCCNc2ccnc3cc(Cl)ccc23)n1,-86.7% (active),-88.6% (active),-67.4% (active),-100% (active),-97.4% (active),-88.9% (active),-33.4% (active)
CC(=O)/C(=C/c1ccccc1)C(=O)CC(C)C,98.8%,54.3%,24.7%,50.4%,27.7%,105%,72.2%
COc1cc(-c2nc(-c3nnc(-c4ccc(F)c(Cl)c4)o3)c3ccccn23)cc(OC)c1OC,2.74% (active),49.8%,58.7%,15.5%,-31.5% (active),64.1%,5.68% (active)
O=C(O)c1ccc(Cl)cc1Nc1ccc(F)cc1,32.5%,83.2%,94.6%,76.7%,72.8%,81.9%,74.5%
OCC1OC(n2cnc3c(N/N=C\c4ccccn4)ncnc32)C(O)C1O (configuration not stated),44.3%,23.6%,23.9%,16.8%,11.9%,10.9%,26.7%
Nc1ccccc1NC(=O)CCCCC(=O)Nc1ccc2c(c1)/C(=C/c1ccc[nH]1)C(=O)N2,33.9%,68.8%,91.3%,35%,82.7%,87.5%,15.9%

Compound,growth [1],growth [2],growth [3],growth [4],growth [5],growth [6],growth [7]
CC1CC(=O)OC(C)C1 (configuration not stated),114%,96.7%,107%,91.1%,104%,92.5%,110%
CCN(CC)CCN1CC(=O)Nc2cc(Cl)ccc21,107%,98.8%,86.4%,104%,102%,102%,103%
O=c1oc2cc(OS(=O)(=O)c3ccccc3)ccc2c2c1CCCCC2,59.9%,64.7%,44.2%,49.7%,29%,59.1%,41.1%
Cc1ccc(NC(=O)NC2CCCCC2)cc1,115%,105%,108%,93.8%,105%,111%,101%
O=C1C(=O)c2ccccc2C(O)=C1CCCc1ccc(C2CCCCCC2)cc1,58.2%,33.9%,32.9%,25.5%,24.6%,8.94% (active),37.8%
COc1ccc2c(c1)/C(=C\c1c[nH]c3ccc(OC)cc13)C(=O)N2,57.7%,-11.5% (active),15.1%,29.6%,30.1%,49.4%,10.1%
O=[P@@]1(c2ccccc2)O[C@H](COCc2ccccc2)[C@@H](OCc2ccccc2)[C@H](OCc2ccccc2)[C@H]1O,56.9%,95.6%,104%,51%,69.8%,103%,98.1%
Nc1c(C(=O)Nc2ccccc2Cl)sc2nc3c(cc12)C(=O)CCC3,61.2%,-53.3% (active),29%,16.1%,76.5%,63.2%,28.5%
Nc1nccc(Nc2ccccc2)n1,103%,107%,106%,107%,109%,114%,101%
O=C(Nc1cccc(-n2cc(-c3ccncc3)c(-c3ccc(O)c(Cl)c3)n2)c1)c1cc(C(F)(F)F)cc(C(F)(F)F)c1,79.7%,52%,67.7%,27.3%,44.1%,33.3%,27.1%
O=C(/C=C/c1cc2ccccc2[nH]c1=O)c1ccc2c(c1)OCO2,84.2%,95.7%,99.6%,80.6%,81.6%,105%,92.3%
Nc1c(C(=O)Nc2cccc(F)c2)sc2nc3c(cc12)C(=O)CCC3,48.4%,-43.8% (active),31.1%,11.9%,29%,23.4%,28.9%
COc1cc(/C=C2\Oc3cc(OCC(=O)c4ccccc4)ccc3C2=O)cc(OC)c1OC,128%,103%,114%,99.1%,106%,120%,98.9%
COc1cc(/C=C/C(=O)c2ccc(Cl)cc2)ccc1OS(=O)(=O)c1ccc(C)cc1,134%,81.2%,6.82% (active),11.2%,12.9%,112%,81.2%
CCCC#CCN(CC)CC,120%,95%,107%,102%,109%,120%,111%
Nc1ncn([C@@H]2O[C@H](CO)[C@@H](O)[C@H]2O)c(=O)n1,16.3%,16.6%,35.6%,23.5%,-31.5% (active),11.7%,16.6%
CC[C@H](C)C(=O)O[C@H]1CCC=C2C=C[C@H](C)C(CCC3C[C@@H](O)CC(=O)O3)[C@H]21 (some centres not stated),78.2%,84.4%,71.6%,83.6%,46.4%,89%,103%
CN(C)CC(O)c1ccc2cc(Br)c3ccccc3c2c1 (configuration not stated),75.8%,42.4%,63.7%,35.1%,41.2%,25.8%,48.6%
